Experimental data from PubChem BioAssay.
Calls of active or inactive are those of the source. Unless noted, how the calls were made is not given here.

Assays:
[1] = anti-His antibody binders, primary screen, artefact control for SMM control protein annotation, biochemical, small-molecule microarray, 635 nm fluorescence (AID 1128); details: anti-His Alexa647 antibody binding, higher = more signal;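 further: score merges feature fluorescence with signal-to-noise for each printed compound spot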
[2] = tested on: Human papillomavirus type 1a E7 protein (residues 1-88); assay: HPV1a E7 small-molecule binders, primary screen, biochemical, small-molecule microarray, residues 1-88, 635 nm (AID 1129); details: small-molecule microarray binding, fluorescence 635 nm; higher = more signal
[3] = target: Focal adhesion kinase 1 (Homo sapiens) (UniProt Q05397); assay: small-molecule microarray binders of FAK, primary screen, biochemical, 635/667 nm fluorescence, BSA, DTT (AID 1130); details: PTK2 binding, 635 nm fluorescence, higher = more signal;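 further: composite of spot emission at 667 nm and signal to noise over triplicate slides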
[4] = tested on: Fibrinogen (Alexa647-labelled); assay: fibrinogen binders on compound microarrays, profiling panel, artefact control for SMM control-protein annotation, biochemical, small-molecule microarray, 635/667 nm fluorescence (AID 1131); details: fibrinogen-A647 binding fluorescence, higher = more signal;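 further: z-score merges 667 nm fluorescence with per-spot signal-to-noise over triplicate slides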
[5] = target: Follistatin (Homo sapiens) (UniProt P19883); assay: follistatin binders on small-molecule microarrays, primary screen, biochemical, small-molecule microarray, 635/667 nm fluorescence (AID 1132); details: FST binding, 635 nm fluorescence, higher = more signal
[6] = target: Fibroblast growth factor 2 (Homo sapiens) (UniProt P09038); assay: FGF2 binders on small-molecule microarrays, primary screen, biochemical, small-molecule microarray, 635/667 nm fluorescence (AID 1133); details: small-molecule microarray binding, FGF2, fluorescence 635/667; higher = more signal
[7] = mitochondrial membrane potential change in A549 cells, profiling panel, cell-based, JC-1 fluorescence, basal, 24 h, 100 nL (AID 1138); details: higher = more signal;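 further: A549 lung adenocarcinoma cells under basal conditions with no added stimulus; test concentration not given here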
[8] = tested on: Lefty1; assay: Lefty1 binders on small-molecule microarrays, primary screen, biochemical, small-molecule microarray, 635/667 nm fluorescence (AID 1139); details: small-molecule microarray binding, fluorescence 635/667; higher = more signal
[9] = tested on: wheat germ agglutinin (Triticum aestivum), Alexa647-labelled; assay: wheat germ agglutinin binders on compound microarrays, profiling panel, artefact control for SMM control-protein annotation, biochemical, small-molecule microarray, 635/667 nm fluorescence (AID 1140); details: WGA-A647 binding, 635 nm fluorescence, higher = more signal;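 further: score merges 667 nm feature emission with signal to noise over triplicate slides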
[10] = target: Luciferin 4-monooxygenase (Photinus pyralis) (UniProt P08659); assay: firefly luciferase enzyme inhibitors, primary screen, biochemical, luminescence, purified enzyme, 2006 set (AID 1141); details: SteadyGlo luminescence, 30 min, higher = more signal, called active from +8 up or from −8 down;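 further: cell-free assay with purified firefly luciferase at 100 ng per well in PBS; test concentration not given here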
[11] = tested on: Wnt5a (protein binding on small-molecule microarray); assay: Wnt5a binders on small-molecule microarray, primary screen, biophysical, 635/667 nm fluorescence (AID 1142); details: 635 nm fluorescence, higher = more signal;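 further: fluorescence read at 667 nm with signal to noise per printed feature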
[12] = cell viability in Huh7 cells, primary screen, cytotoxicity control for HCV replication inhibitor project, CellTiter-Glo luminescence, basal, 48 h (AID 1143); details: Huh7 HCV replicon, higher = more signal, called active from +8 up or from −8 down;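 further: Huh7 hepatoma cells carrying a hepatitis C replication reporter with no stimulus; test concentration not given here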
[13] = P. aeruginosa biofilm formation inhibitors, primary screen, PAO1 strain, BacTiter-Glo luminescence, LB-PBS (AID 1144); details: 12 h, higher = more signal
[14] = CREB reporter modulators without forskolin, primary screen, cell-based, PC12, CRE-LacZ reporter, unstimulated (AID 1145); details: no forskolin, luminescence, 4.5 h, higher = more signal, called active from +8 up or from −8 down
[15] = CREB reporter modulators under forskolin, primary screen, cell-based, PC12, CRE-LacZ reporter, forskolin-stimulated (AID 1146); details: luminescence, 4.5 h, higher = more signal, called active from +8 up or from −8 down;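 further: PC12 cells with 6xCRE LacZ reporter stimulated by forskolin 10 µM; beta-galactosidase reporter signal reflecting CREB driven transcription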
[16] = target: Streptavidin (Streptomyces avidinii) (UniProt P22629); assay: streptavidin binders on small-molecule microarray, primary screen, artefact control for SMM compound annotation, biophysical, 635/667 nm fluorescence (AID 1147); details: streptavidin binding, higher = more signal;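 further: signal reflects streptavidin binding to arrayed compounds as a control protein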
[17] = small-molecule binders of probe aInhba, primary screen, biochemical, small-molecule microarray, 635/667 nm fluorescence (AID 1148); details: higher = more signal;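 further: score merges 667nm spot fluorescence with signal-to-noise for antibody binding to printed compounds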
[18] = target: Torsin-1A (Homo sapiens) (UniProt O14656); assay: torsin A binders from cell lysate, primary screen, small-molecule microarray, wild-type, 635/667 nm (AID 1149); details: COS7 hTOR1A-WT lysate, 635 nm fluorescence, higher = more signal
[19] = target: Torsin-1A (Homo sapiens) (UniProt O14656); assay: small-molecule binders of mutant TOR1A in lysate, primary screen, cell lysate, small-molecule microarray, COS7 lysate, 635/667 nm fluorescence (AID 1150); details: COS7 hTOR1A mutant lysate, 635 nm fluorescence, higher = more signal;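 further: score pools 667 nm emission and signal to noise measuring lysate protein binding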
[20] = tested on: Sonic hedgehog protein (Shh); assay: small-molecule binders of Shh protein, primary screen, biochemical, small-molecule microarray, 635/667 nm fluorescence (AID 1151); details: small-molecule microarray binding, 635 nm fluorescence; higher = more signal;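 further: Shh protein binding to compounds spotted on small-molecule microarray slides; score combines spot fluorescence intensity with signal-to-noise across triplicate slides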

Chain of Luciferin 4-monooxygenase (Photinus pyralis) (P08659 whole entry, looked up): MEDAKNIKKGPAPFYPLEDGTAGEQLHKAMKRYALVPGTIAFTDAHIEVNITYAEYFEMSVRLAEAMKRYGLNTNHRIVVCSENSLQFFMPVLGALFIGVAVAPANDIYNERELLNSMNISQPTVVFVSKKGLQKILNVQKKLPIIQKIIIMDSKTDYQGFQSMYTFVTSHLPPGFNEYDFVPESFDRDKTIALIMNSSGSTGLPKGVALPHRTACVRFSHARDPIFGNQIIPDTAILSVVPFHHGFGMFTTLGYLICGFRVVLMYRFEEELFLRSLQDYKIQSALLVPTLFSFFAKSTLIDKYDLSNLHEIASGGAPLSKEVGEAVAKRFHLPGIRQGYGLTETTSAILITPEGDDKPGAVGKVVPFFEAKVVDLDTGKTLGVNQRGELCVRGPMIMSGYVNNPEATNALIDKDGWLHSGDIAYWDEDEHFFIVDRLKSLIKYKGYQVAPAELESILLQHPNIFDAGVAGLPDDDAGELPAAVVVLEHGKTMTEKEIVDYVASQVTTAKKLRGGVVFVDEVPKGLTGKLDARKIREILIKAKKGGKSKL
Chain of Follistatin (Homo sapiens) (P19883 whole entry, looked up): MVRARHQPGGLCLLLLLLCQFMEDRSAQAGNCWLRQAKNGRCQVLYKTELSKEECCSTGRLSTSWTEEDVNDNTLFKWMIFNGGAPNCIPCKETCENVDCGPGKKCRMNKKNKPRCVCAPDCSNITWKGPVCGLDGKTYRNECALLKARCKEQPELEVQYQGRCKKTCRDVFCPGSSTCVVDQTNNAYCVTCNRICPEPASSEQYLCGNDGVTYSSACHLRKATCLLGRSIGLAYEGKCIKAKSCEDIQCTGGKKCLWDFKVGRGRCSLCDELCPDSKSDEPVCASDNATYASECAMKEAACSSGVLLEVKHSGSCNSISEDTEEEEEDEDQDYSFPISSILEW
Chain of Fibroblast growth factor 2 (Homo sapiens) (P09038 whole entry, looked up): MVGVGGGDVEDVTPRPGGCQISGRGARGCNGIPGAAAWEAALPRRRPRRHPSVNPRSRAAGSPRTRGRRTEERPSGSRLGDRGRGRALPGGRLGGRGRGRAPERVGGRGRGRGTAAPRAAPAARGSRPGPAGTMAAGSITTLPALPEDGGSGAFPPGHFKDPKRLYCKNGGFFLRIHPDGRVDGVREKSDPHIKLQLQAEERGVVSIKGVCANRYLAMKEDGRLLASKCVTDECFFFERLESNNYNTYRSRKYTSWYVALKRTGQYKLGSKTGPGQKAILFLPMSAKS
Chain of Streptavidin (Streptomyces avidinii) (P22629 whole entry, looked up): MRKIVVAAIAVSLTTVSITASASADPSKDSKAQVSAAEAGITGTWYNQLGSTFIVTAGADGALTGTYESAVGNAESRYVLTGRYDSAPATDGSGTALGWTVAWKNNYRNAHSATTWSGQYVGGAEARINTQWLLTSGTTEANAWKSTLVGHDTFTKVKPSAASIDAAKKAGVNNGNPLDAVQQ
Chain of Torsin-1A (Homo sapiens) (O14656 whole entry, looked up): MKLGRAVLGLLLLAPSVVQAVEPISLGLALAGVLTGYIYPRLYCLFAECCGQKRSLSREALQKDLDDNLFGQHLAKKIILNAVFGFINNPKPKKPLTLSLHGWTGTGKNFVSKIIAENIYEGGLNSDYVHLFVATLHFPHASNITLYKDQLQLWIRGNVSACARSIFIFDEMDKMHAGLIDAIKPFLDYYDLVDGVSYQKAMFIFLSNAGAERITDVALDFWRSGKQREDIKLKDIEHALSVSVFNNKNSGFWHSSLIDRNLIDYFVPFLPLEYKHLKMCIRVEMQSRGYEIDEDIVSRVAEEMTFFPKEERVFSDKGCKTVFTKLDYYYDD
Chain of Focal adhesion kinase 1 (Homo sapiens) (Q05397 whole entry, looked up): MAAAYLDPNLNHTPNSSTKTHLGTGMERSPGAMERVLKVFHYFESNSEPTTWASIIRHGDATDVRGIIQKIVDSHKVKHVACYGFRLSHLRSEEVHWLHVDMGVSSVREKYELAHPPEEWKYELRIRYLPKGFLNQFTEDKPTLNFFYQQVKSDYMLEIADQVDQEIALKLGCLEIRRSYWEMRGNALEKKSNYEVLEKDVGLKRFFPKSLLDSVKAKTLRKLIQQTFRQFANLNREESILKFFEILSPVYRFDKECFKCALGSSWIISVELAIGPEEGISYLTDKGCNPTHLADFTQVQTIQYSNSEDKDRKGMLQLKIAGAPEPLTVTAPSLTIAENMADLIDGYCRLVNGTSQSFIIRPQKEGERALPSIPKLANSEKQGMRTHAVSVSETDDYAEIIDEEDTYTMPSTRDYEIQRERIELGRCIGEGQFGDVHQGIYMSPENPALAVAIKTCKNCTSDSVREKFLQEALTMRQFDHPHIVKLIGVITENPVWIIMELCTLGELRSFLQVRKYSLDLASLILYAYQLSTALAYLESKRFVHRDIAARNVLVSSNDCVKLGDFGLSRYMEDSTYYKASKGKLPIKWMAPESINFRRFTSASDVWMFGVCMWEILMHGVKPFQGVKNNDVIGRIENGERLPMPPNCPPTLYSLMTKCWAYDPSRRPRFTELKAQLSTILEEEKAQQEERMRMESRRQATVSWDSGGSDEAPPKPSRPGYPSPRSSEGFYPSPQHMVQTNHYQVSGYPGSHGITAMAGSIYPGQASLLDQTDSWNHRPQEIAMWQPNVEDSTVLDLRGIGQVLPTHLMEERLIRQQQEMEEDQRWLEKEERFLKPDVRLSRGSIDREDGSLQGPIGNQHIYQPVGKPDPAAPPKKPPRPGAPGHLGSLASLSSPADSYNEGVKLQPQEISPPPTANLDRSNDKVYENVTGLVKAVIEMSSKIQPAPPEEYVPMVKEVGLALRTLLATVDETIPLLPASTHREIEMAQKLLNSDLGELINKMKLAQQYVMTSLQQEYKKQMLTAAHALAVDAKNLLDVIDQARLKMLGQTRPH

| Compound | composite z-score [1] | composite z-score [2] | composite z-score [3] | composite z-score [4] | composite z-score [5] | composite z-score [6] | z-score [7] | composite z-score [8] | composite z-score [9] | z-score [10] | composite z-score [11] | z-score [12] | z-score [13] | z-score [14] | z-score [15] | composite z-score [16] | composite z-score [17] | composite z-score [18] | composite z-score [19] | composite z-score [20] |
| --- | --- | --- | --- | --- | --- | --- | --- | --- | --- | --- | --- | --- | --- | --- | --- | --- | --- | --- | --- | --- |
| C=CCOC(=O)[C@@H]1[C@H]2C(=O)O[C@H](c3ccccc3)[C@H](c3ccccc3)N2[C@H](c2ccc(OCCOC(=O)[C@H]3C[C@H]4C(=O)N[C@@H](CC(C)C)C(=O)N4[C@H]3c3ccc(O)cc3)cc2)[C@@]12C(=O)Nc1ccc(I)cc12 | 2.17 | 1.19 | 0.538 | 0.623 | 1.5 | 1.87 | -0.176 | 1.52 | 0.747 | -0.646 (inactive) | 0.504 | -0.141 (inactive) | 0.0488 (inactive) | 0.277 (inactive) | -1.14 (inactive) | 0.324 | -0.102 | 1.33 | 1.33 | 1.97 |
| CN1C(=O)C2C=CC(C(O)C3CCCCC3)N(N3CCCCC3)C2C1=O (stereo not given) | 1.18 | 1.26 | 0.542 | 0.957 | 1.31 | 0.182 | 1.25 | 0.766 | 0.774 | 0.49 (inactive) | 0.341 | 0.505 (inactive) | -0.416 (inactive) | -0.326 (inactive) | 0.158 (inactive) | 0.842 | 0.268 | 0.221 | 0.579 | 0.875 |
| COCCOC(=O)N1C(=O)[C@@]2(c3ccccc31)[C@H](C(=O)N1CCN(c3ncccn3)CC1)[C@H]1C(=O)O[C@H](c3ccccc3)[C@H](c3ccccc3)N1[C@@H]2c1ccc(OCCO)cc1 | 2.77 | 1.21 | 2.12 | 0.967 | 1.23 | 0.891 | -0.587 | 0.612 | 0.965 | -1.3 (inactive) | 0.561 | -1.12 (inactive) | -0.236 (inactive) | 1.3 (inactive) | -0.599 (inactive) | 1.19 | 0.336 | 0.281 | 0.59 | 1.82 |
| O=C1NC(=O)C2C1C=CC(C(O)c1cc(C(F)(F)F)cc(C(F)(F)F)c1)N2Nc1ccc(Cl)cc1Cl (stereo not given) | 0.864 | 1.05 | 0.46 | -0.607 | 0.109 | -0.544 | -0.836 | -1.03 | 0.802 | 0.172 (inactive) | 0.465 | -1.32 (inactive) | -0.673 (inactive) | -0.329 (inactive) | 0.78 (inactive) | 0.416 | 0.069 | -0.371 | 0.357 | -0.384 |
| CC(=O)n1cc(C(O)C2C=CC3C(=O)N(Cc4ccccc4)C(=O)C3N2n2cnnc2)c2ccccc21 (stereo not given) | 0.483 | 0.0022 | 0.418 | 0.948 | 0.0251 | -0.465 | -0.463 | 0.204 | 0.505 | 0.702 (inactive) | 0.363 | 0.276 (inactive) | 1.3 (inactive) | 0.631 (inactive) | -0.696 (inactive) | 1.05 | -0.152 | -0.466 | -0.0022 | 0.204 |
